In PubChem BioAssay (Tox21):
Inconclusive results are not listed. Where a structure was tested more than once in an assay, its records may differ in their call. Calls of active or inactive are those of the source. Unless noted, calls come from the whole dose curve; as a rule, active = well fitted curve in the direction sought with a large enough effect in the repeat runs; inconclusive = weak or mixed curves; inactive = no such curve, though single readings can be large; an effect the other way counts as inactive or inconclusive.

Columns and labels:
[1] = qHTS assay to identify small molecule agonists of the vitamin D receptor (VDR) signaling pathway - cell viability counter screen (AID 743224); note: nearly all actives have a fitted effect of over 50% in size; note: potency is the fitted concentration of half-maximal effect
Method in brief: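 In parallel with the bla FRET readout, cytotoxicity toward VDR-bla cells after 16 h compound exposure was assessed by CellTiter-Glo, with luminescence recorded after a 30 min room-temperature incubation.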

[2] = qHTS assay to identify small molecule antagonists of the vitamin D receptor (VDR) signaling pathway - cell viability counter screen (AID 743225); note: nearly all actives have a fitted effect of over 50% in size; note: potency is the fitted concentration of half-maximal effect
Method in brief: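 In this counter screen, VDR-bla HEK 293T cells receive test compound plus 3 nM final calcitriol for 16 h at 37C. Room-temperature steps of 2 h with the beta-lactamase substrate, then 30 min with CellTiter-Glo, precede the luminescence read.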

[3] = qHTS assay to identify small molecule agonists of the NFkB signaling pathway (AID 1159509; active = well fitted curve in the direction sought with a large enough effect in the signal ratio in the repeat runs, not every such curve was filed as active; the % refers to the signal ratio; note: series mostly up to about 61 µM)
Method in brief: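 Readout: FRET fluorescence, 405 nm excitation, 460/530 nm emission; beta-lactamase expression disrupts FRET. Cells: ME-180 stably carrying NF-kB-driven bla reporter. Compound exposure 5 hr, 37 C, 5% CO2.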

[4] = qHTS assay to identify small molecule agonists of the endoplasmic reticulum stress response signaling pathway (AID 1159516; active = well fitted activation curve with a large enough effect in the signal ratio in the repeat runs, not every such curve was filed as active; the % refers to the signal ratio)
Method in brief: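 Beta-lactamase expression from the ER stress response element in HeLa reporter cells is quantified with the LiveBLAzer B/G FRET substrate, read at 405 nm excitation after 2 hr at room temperature, following 5 hr compound treatment at 37 C.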

[5] = qHTS assay to identify small molecule agonists of the endoplasmic reticulum stress response signaling pathway - cell viability counter screen (AID 1159517; calls by dose curve; note: nearly all actives have a fitted effect of over 50% in size; note: potency is the fitted concentration of half-maximal effect)
Method in brief: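 Cytotoxicity of test compounds toward ESRE-bla HeLa cells was assessed after 5 hr exposure. The luminescent CellTiter-Glo signal was measured 30 min after reagent addition.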

[6] = qHTS assay to identify small molecule agonists of the AP-1 signaling pathway - cell viability counter screen (AID 1159525; calls by dose curve; note: nearly all actives have a fitted effect of over 55% in size; note: potency is the fitted concentration of half-maximal effect)
Method in brief: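 Each titration point was normalised to DMSO and tetra n-octyl ammonium bromide controls. The read was Cell Titer Glo luminescence after 30 min at RT, following 5 h compound exposure of ME-180 AP-1-bla cells at 37 °C.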

[7] = qHTS assay to identify small molecule agonists of the AP-1 signaling pathway (AID 1159526; calls by dose curve; note: potency is the fitted concentration of half-maximal effect)
[8] = qHTS assay to identify small molecule antagonists of the retinoid-related orphan receptor gamma (ROR-gamma) signaling pathway - cell viability counter screen (AID 1159520); note: nearly all actives have a fitted effect of over 50% in size; note: potency is the fitted concentration of half-maximal effect
Method in brief: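 Tet-on ROR gamma CHO cells (1,000/well) were plated 4 hr, given compounds in DMSO for 2 hr at 37 C, then induced with 1 uM final doxycycline for 16 hr. Viability was read as ATP by CellTiter-Glo luminescence after 30 min.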

[9] = biological target: Nuclear receptor ROR-gamma (Homo sapiens) (UniProt P51449); assay: qHTS assay to identify small molecule antagonists of the retinoid-related orphan receptor gamma (ROR-gamma) signaling pathway (AID 1159521; note: nearly all actives have a fitted effect of over 50% in size; note: potency is the fitted concentration of half-maximal effect)
Method in brief: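 Screening format: cell-based luciferase reporter in CHO cells with doxycycline-inducible RORγ. Compound pre-exposure lasts 2 h, doxycycline is 1 uM final, induction runs 16 h at 37 C, and ONE-Glo luminescence is read.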

Measured: Potency

CC(=O)Nc1cc(S(=O)(=O)O)cc2cc(S(=O)(=O)O)c(N=Nc3ccccc3)c(O)c12
inactive: [1] | [2] | [3] | [4] | [5] | [6] | [7]

Cc1cc(C)c(N)cc1C
inactive: [1] | [3] | [4] | [8] | [9] | [6] | [7]

CO/N=C(/C(=O)N[C@@H]1C(=O)N2C(C(=O)O)=C(COC(N)=O)CS[C@H]12)c1ccco1
inactive: [1] | [2] | [3] | [4] | [5] | [8] | [9] | [6]

COc1ncnc(NS(=O)(=O)c2ccc(N)cc2)c1OC
inactive: [1] | [2] | [3] | [4] | [5] | [8] | [9] | [6] | [7]

CCC(=O)OC
inactive: [1] | [3] | [4] | [5] | [8] | [6] | [7]

Cc1ccccc1N=C(N)Nc1ccccc1C
inactive: [1] | [3] | [4] | [8] | [9] | [6] | [7]

CC(=O)c1cc2ccccc2s1
inactive: [1] | [2] | [3] | [4] | [5] | [8] | [9] | [6] | [7]

Nc1nc2ccc([N+](=O)[O-])cc2s1
inactive: [1] | [3] | [4] | [5] | [8]

Nc1ncnc2c1ncn2[C@H]1CC[C@@H](CO)O1
inactive: [1] | [3] | [4] | [8] | [9] | [6] | [7]

COc1cc(C(=O)NC2CCN(C)CC2)ccc1Nc1ncc2c(n1)N(C1CCCC1)CC(F)(F)C(=O)N2C
inactive: [3] | [4] | [7]
active: [1] 15.9 µM | [2] 7.11 µM | [5] 50.4 µM | [8] 22.3 µM | [9] 15.8 µM | [6] 6.34 µM

O=C(O)CCCCCCCCCCCBr
inactive: [1] | [3] | [4] | [8] | [9] | [6] | [7]

FC(F)(F)c1ccccc1Cl
inactive: [1] | [2] | [3] | [4] | [5] | [8] | [6] | [7]

N#[N+]c1ccc2c(S(=O)(=O)[O-])cccc2c1O
inactive: [1] | [2] | [3] | [4] | [5] | [8] | [9] | [7]

O=C1Cc2ccccc2N1c1c(Cl)cccc1Cl
inactive: [1] | [3] | [4] | [5] | [8]

COc1cc(N)c(Cl)cc1C(=O)NC1CCN(CCCOc2ccc(F)cc2)CC1OC (centres undefined)
inactive: [2] | [3] | [4] | [5] | [8] | [9] | [6] | [7]

CCC1(CO)COCOC1
inactive: [2] | [3] | [4] | [5] | [8] | [9] | [6] | [7]

C[C@]12CC[C@@H]3c4ccc(O)cc4CC[C@H]3[C@@H]1CC[C@@H]2OC(=O)CCC1CCCC1
43.6 µM (active) and inactive: [1]
inactive: [2] | [3] | [4] | [5]
active: [8] 43.3 µM | [9] 30.6 µM

Cc1cc(O)ccc1O
inactive: [1] | [2] | [3] | [4] | [5]
active: [9] 24.6 µM

CN1CCCC(CC2c3ccccc3Sc3ccccc32)C1 (centres undefined)
inactive: [3] | [4] | [5] | [6]
active: [1] 26.6 µM | [2] 21.3 µM | [7] 16.9 µM

O=C1c2ccccc2C(=O)C1c1ccc(Br)cc1
inactive: [1] | [2] | [3] | [4] | [5] | [8] | [9] | [7]

COc1ccccc1NC(=O)c1cc2ccccc2cc1O
inactive: [3] | [4] | [5] | [6] | [7]
active: [1] 21.9 µM | [2] 38.9 µM | [9] 30.6 µM

O=C1c2ccccc2C(=O)N1CCc1noc(-c2ccc(CN3CCCCCC3)s2)n1
inactive: [2] | [3] | [4] | [5] | [8] | [6] | [7]

N#CCCN(CCO)CCO
inactive: [1] | [2] | [3] | [4] | [5] | [8] | [9] | [6]

COc1ccccc1N1CCN(CC(O)COc2cccc3ccccc23)CC1 (centres undefined)
active: [6] 23.9 µM
inactive: [1] | [2] | [3] | [4] | [5] | [8]

CCCCN(CCN(CCCC)C(=O)N1CCOCC1)C(=O)N1CCOCC1
inactive: [2] | [3] | [4] | [5] | [8] | [6]
active: [1] 33.5 µM
